Where a name gives a salt, the structure may show the parent alone. Values without a mark were called inactive.
system: HeLa; assay: MALAT1 nuclear FISH intensity, robust Z-score vs DMSO; higher = more nuclear MALAT1 lncRNA, active = -3 or less; settings: 10 µM; 6 h
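Further: High-content confocal imaging of branched-DNA amplified FISH in 384-well plates, Hoechst-defined nuclei, score is well value minus plate DMSO median over DMSO robust SD, four wells per compound.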

| SMILES | MALAT1 nuclear FISH intensity |
| --- | --- |
| CCCCC[C@H](O)/C=C/[C@H]1C(=O)C[C@H](O)[C@@H]1C/C=C\CCCC(=O)O [Prostaglandin  D2] | 0.0927 |
| CC(C)OC(=O)C(C)(C)Oc1ccc(C(=O)c2ccc(Cl)cc2)cc1 [Fenofibrate] | -0.495 |
| CN1CCC(=C2c3ccccc3C=Cc3ccccc32)CC1 [Cyproheptadine hydrochloride sesquihydrate] | -0.789 |
| O=P(O)(O)C(O)(Cn1ccnc1)P(=O)(O)O [Zoledronic acid] | -0.895 |
| Cc1ccc(Nc2nccc(N(C)c3ccc4c(C)n(C)nc4c3)n2)cc1S(N)(=O)=O | 0.577 |
| C[C@H](CCC(=O)O)[C@H]1CC[C@H]2[C@@H]3CC[C@@H]4C[C@H](O)CC[C@]4(C)[C@H]3CC[C@]12C [Lithocholic acid] | -0.045 |
| CCS(=O)(=O)CCn1c([N+](=O)[O-])cnc1C [Tinidazole] | -0.751 |
| CCOC(=O)C1=C(COCCN)NC(C)=C(C(=O)OC)C1c1ccccc1Cl (centres undefined) [Amlodipine] | 0.523 |
| CC1=C(/C=C/C(C)=C/C=C/C(C)=C/C(=O)O)C(C)(C)CCC1 [Tretinoin] | -0.633 |
| CC(C)(C)c1cc(O)c(C(C)(C)C)cc1O [2,5-Ditertbutylhydroquinone] | -0.705 |
| NCc1ccc(S(N)(=O)=O)cc1 | 0.323 |
| Cc1onc(-c2ccccc2)c1C(=O)N[C@@H]1C(=O)N2[C@@H]1SC(C)(C)[C@@H]2C(=O)O [Oxacillin sodium salt monohydrate] | 1.4 |
| CCCCCCCCCCCCCCCC(=O)C1=C(O)[C@@H](CO)OC1=O | -1.76 |
| O[C@H]1[C@H]2c3cc4c(cc3CN3CCC(=C[C@@H]1O)[C@H]23)OCO4 [Lycorine] | 10.2 |
| Cc1cc(C)cc(OCC2CNC(=O)O2)c1 (centres undefined) [Metaxalone] | -0.0767 |
| CN[C@H]1CC[C@@H](c2ccc(Cl)c(Cl)c2)c2ccccc21 [Sertraline hydrochloride] | -1.48 |
| CCc1cccc2c3c([nH]c12)C(CC)(CC(=O)O)OCC3 (centres undefined) [Etodolac] | -0.647 |
| COc1ccc2cccc(CCNC(C)=O)c2c1 [Agomelatine] | -0.97 |
| Nc1ccn([C@@H]2O[C@H](CO)[C@@H](O)[C@@H]2O)c(=O)n1 [Cytarabine] | 1.16 |
| Clc1ccc2nsnc2c1NC1=NCCN1 | -0.0216 |
| CCCCCCCCCCCCC/C=C/[C@@H](O)[C@H](CO)NCCCCCCCC [C8 Ceramine] | -0.263 |
| CC(C(=O)O)c1cccc(Oc2ccccc2)c1 (centres undefined) [Fenoprofen Calcium] | -0.805 |
| CCC1=C(C)CN(C(=O)NCCc2ccc(S(=O)(=O)NC(=O)N[C@H]3CC[C@H](C)CC3)cc2)C1=O [Glimepiride] | -0.417 |
| CC/C(=C(\c1ccccc1)c1ccc(OCCN(C)C)cc1)c1ccccc1 [Tamoxifen] | 0.0111 |
| O=C1Cc2cc(CCN3CCN(c4nsc5ccccc45)CC3)c(Cl)cc2N1 [Ziprasidone] | 0.361 |
| Nc1c(Br)cc(Br)cc1CN[C@H]1CC[C@H](O)CC1 [Ambroxol hydrochloride] | -1.16 |
| CCCCC/C=C\C/C=C\CCCCCCCCCC(=O)O [Eicosadienoic acid (20:2 n-6)] | 1.19 |
| CCCCCCCCCCCCCCCCCCOC[C@H](COP(=O)([O-])OCC[N+](C)(C)C)OC(C)=O | 0.00179 |
| CC1(C)CCC(C)(C)c2cc(C(=O)Nc3ccc(C(=O)O)cc3)ccc21 | -0.949 |
